According to PubChem BioAssay (Tox21):
Records with an inconclusive call do not appear. Values without a mark were called inactive. Calls of active or inactive are those of the source. Calls follow the shape of the dose curve; as a rule, active = well fitted activation curve with a large enough effect in the repeat runs; inconclusive = weak or mixed curves; inactive = flat fitted curve, though single readings scatter.

Test: Caspase-3/7 induction in HepG2 cells by small molecules, qHTS assay (AID 1346978); also: nearly all actives have a fitted effect of over 15% in size
Details: HepG2 caspase-3/7 activation, Caspase-Glo luminescence, 17 h; series mostly up to 92.4 µM; caspase activation: at the top concentration
Source text: National Center for Advancing Translational Sciences [NCATS] NIH Chemical Genomics Center [NCGC] U.S. Environmental Protection Agency [EPA] National Institutes of Environmental Health Sciences [NIEHS] National Toxicology Program [NTP] Assay overview: Apoptosis is a process of programmed cell death and plays a central role in the development of multicellular organisms. It is a highly regulated process and induces cell death by activating caspases, which are the members of cysteine aspartic acid-specific protease (caspase) family. Caspases involved in apoptosis are classified by their mechanism of action as initiator caspases (caspase-2, -8, -9 and -10) and executioner caspases (caspase-3, -6, and -7). Inhibition of apoptosis results in number of cancers, autoimmune diseases, inflammatory diseases and viral infection. To identify small molecule compounds that induce apoptosis, a homogeneous, luminescent Caspase-Glo 3/7 assay was used. Wild type HepG2 cells were used to screen Tox21 libraries for identifying caspase-3/7 activity inducers.
Assay Protocol Summary: HepG2 cells were dispensed at 2,000 per well in 5uL of culture medium into white solid bottom 1536-well plates (Corning Life Sciences, Corning, NY) using a Multidrop Combi (Thermo Scientific, Waltham, MA) dispenser. The assay plates were incubated at 37 C and 5% CO2 for 5hr, and then 23nL of compounds dissolved in DMSO and positive control were transferred using a Pintool station (Wako, San Diego, CA). The assay plates were incubated at 37C and 5% CO2 for 17hr. For caspase-3/7 activity read, 4uL of Caspase-Glo 3/7 reagent (Promega Corporation, Madison, WI) was added to each well of the assay plates using Flying Reagent Dispenser (FRD, Aurora Discovery, San Diego, CA) and incubated the assay plates at room temperature for 30min. The luminescence signal was quantified using a ViewLux plate reader (Perkin Elmer, Shelton, CT).
% is scaled to controls: 0 for no effect and ±100 for the full control effect.

| SMILES | caspase activation | Potency |
| --- | --- | --- |
| O=[N+]([O-])c1ccccc1CCl | -0.915% | – |
| CC1(C)CCC(Cc2ccc(Cl)cc2)C1(O)Cn1cncn1 (stereo not given) | 11% | – |
| CC(O)(CS(=O)(=O)c1ccc(F)cc1)C(=O)Nc1ccc(C#N)c(C(F)(F)F)c1 (stereo not given) | -1.92% [at 42.5 µM] | – |
| c1ccoc1 | -0.938% | – |
| O=NN1CCNCC1 | -0.393% | – |
| CCC(Cl)CCl (stereo not given) | -0.0801% | – |
| Cc1ccccc1C(=O)Nc1cccc(OC(C)C)c1 | 0.308% | – |
| Nc1nc(=S)[nH][nH]1 | 0.214% | – |
| Cc1ccc2ccccc2c1 | -1.18% | – |
| CCCC(=O)Cl | -1.04% | – |
| c1ccc(C2CC2)c(OCC2=NCCN2)c1 | 0.413% [at 42.5 µM] | – |
| C=CC(=O)OC(C)(C)C | -0.104% | – |
| c1ccc(CN2CCNCC2)cc1 | 0.0123% [at 240 µM] | – |
| CC1CC(CC2CCC(N)C(C)C2)CCC1N (stereo not given) | -0.59% | – |
| C=CCOC(C)=O | -0.124% | – |
| O=C(OC1CCCCC1)c1ccccc1C(=O)OC1CCCCC1 | 1.16% | – |
| [O-][Cl+]O | 1.57% | – |
| CC1(C)[C@H](C=C(Cl)Cl)[C@@H]1C(=O)O[C@@H](C#N)c1cccc(Oc2ccccc2)c1 | -4.64% | – |
| C=CC(=O)OCCCCO | -1.28% | – |
| OCCCBr | 0.25% | – |

| SMILES | caspase activation | Potency |
| --- | --- | --- |
| CCCCCCCCOC(=O)c1ccc(C(=O)OCCCCCCCC)c(C(=O)OCCCCCCCC)c1 | 1.8% | – |
| C/C=C/C=O | 0.415% | – |
| [CH3][Sn]([CH3])([Cl])[Cl] | – | inactive |
| O=S1OC[C@@H]2[C@H](CO1)[C@]1(Cl)C(Cl)=C(Cl)[C@@]2(Cl)C1(Cl)Cl (stereo not given in full) | -3.27% | – |
| CCOc1nc(F)cc2nc(S(=O)(=O)Nc3c(Cl)cccc3Cl)nn12 | 2.22% | – |
| CC(C)(Cl)[N+](=O)[O-] | 0.0101% | – |
| Cc1cc(=O)[nH]o1 | 0.701% | – |
| O=C(N[C@H](c1ccccc1)[C@@H]1CN2CCC1CC2)c1c(Cl)ccc(C(F)(F)F)c1Cl | 11% | – |
| C=CC(=O)OCC(C)C | -4.52% | – |
| O=C(CBr)OCc1ccccc1 | -1.11% | – |
| N#Cc1cc(I)c(O)c(I)c1 | -7.06% | – |
| C#CCOC(C(=O)OCCN(C)C)(c1ccccc1)c1ccccc1 | 0.141% [at 42.5 µM] | – |
| N#Cc1ccc(Cl)cc1 | 0.661% | – |
| c1cc2ccc3cccc4ccc(c1)c2c34 | -3.17% | – |
| ClC=C(Cl)Cl | 0.139% | – |
| COC(=O)C(Cl)C(=O)OC | 0.106% [at 42.5 µM] | – |
| COC(N)=O | 0.424% | – |
| COc1nn(CSP(=S)(OC)OC)c(=O)s1 | -2.17% | – |
| O=C(O)C(F)(F)C(F)(F)C(F)(F)C(F)(F)C(F)(F)C(F)(F)C(F)(F)C(F)(F)C(F)(F)F | -1.36% | – |
| COC1=CC(=O)O[C@@H](CCc2ccccc2)C1 | -3.01% | – |
